The results in this text go back to PubChem BioAssay AID1053119 (Broad Institute, 2014).

Measured potencies and affinities stand elsewhere. Records with an inconclusive call do not appear. Calls of active or inactive are those of the source.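 How the source made its calls: active means signal loss from cell killing with fitted potency at or below twice the top valid dose; inconclusive means flat drop of 30 to 70%, or unreliable curve fit; inactive means opposite direction, flat within 30%, or weaker potency.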

The assay is described as follows: viability loss in A549 lung cancer cells – cell-based, cherry-picks, 26 µM top dose, cytotoxicity control, dose response (AID 1053119). The following applies: CellTiter-Glo ATP luminescence, 72 h; series mostly up to 26 µM. Background: In ATP-based viability assays light output follows the ATP content of the culture.
On to `C[C@H]1CN([C@@H](C)CO)C(=O)c2cc(-c3ccccc3)cnc2O[C@@H]1CN(C)C(=O)c1cccc(F)c1`, for which the result was inactive.
The value for `COC(=O)C[C@@H]1CC[C@H]2[C@H](COc3ccc(NC(=O)Cc4cccs4)cc3C(=O)N2C)O1` was “inactive”; that for `CCCCOc1ccc(C(C)NC(=O)C2CCCN(S(=O)(=O)CCC)C2)cc1` (stereo not drawn) was “inactive”.
The value for `C[C@@H]1CN([C@H](C)CO)C(=O)c2cc(NC(=O)CCCN(C)C)ccc2O[C@H]1CN(C)Cc1ccc(-c2ccccc2)cc1` was “inactive”; that for `CO[C@H]1CN(C)C(=O)c2cc(NC(C)=O)ccc2OC[C@@H](C)N(C(=O)CN2CCOCC2)C[C@H]1C` was “inactive”; that for `CCN1CCN(C(c2ccccc2)c2nnnn2Cc2ccccc2)CC1` (stereo not drawn) was “inactive”.
The value for `C[C@H](CO)N1C[C@H](C)[C@@H](CN(C)C(=O)c2cccc(F)c2)Oc2ncc(-c3ccccc3)cc2C1=O` was “inactive”; that for `C[C@@H]1CN([C@H](C)CO)C(=O)c2cc(NC(=O)C3CCCCC3)ccc2O[C@H]1CN(C)Cc1ccc(-c2ccccc2)cc1` was “inactive”.
For `O=S(=O)(c1ccccc1F)N1CC[C@H]2[C@H](CO)Nc3ccc(-c4cccc(F)c4)cc3[C@H]21`, the outcome was inactive.
The value for `Cc1ccc(-c2nc3ncccc3o2)cc1NC(=O)c1ccco1` was “inactive”; that for `C[C@@H](O)C#Cc1ccc2c(c1)O[C@@H](CN(C)C)[C@@H](C)CN([C@@H](C)CO)S2(=O)=O` was “inactive”; that for `O=S(=O)(c1cccc(F)c1)N1CC[C@@H]2[C@H]1c1cc(-c3cccc(F)c3)ccc1N[C@@H]2CO` was “inactive”.
In the case of `C[C@H](CO)N1C[C@H](C)[C@H](CN(C)C(=O)Nc2cccc3ccccc23)Oc2c(NC(=O)Nc3ccc(C(F)(F)F)cc3)cccc2C1=O` it was “inactive”.
